# “And” between values parts separate entries of the source, which are not always exact repeats. Identical values can stand only once. Records with an inconclusive call do not appear. The source made the active and inactive calls. Unless noted, the rule behind the calls is not given here. Non-standard residues stand in square brackets, D forms with d. Residues, ends and D or L forms follow the SMILES beside them. *: point of attachment. Sta = CC(C)C[C@H](N)[C@@H](O)CC(=O)O; Isovaleryl = CC(C)CC(=O)*
# Tests used:
# [1] = qHTS Assay for Identifying Gametocytocidal Compounds (AID 743244; active = well fitted curve in the direction sought with a large enough effect; an effect the other way counts as inactive or inconclusive; note: potency is the fitted concentration of half-maximal effect;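 for max response: % is set by controls: 0 for no effect and ±100 for the full control effect; actives lower the fluorescent signal which means gametocytes are killed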); conditions: P. falciparum 3D7 stage III-V gametocytes, alamarBlue, 72 h; max response: stronger effect = lower value
# Outline: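 3D7 gametocytes, stages III–V, 20,000/well; cpd 72 h, 37 °C/5% CO2; + alamarBlue 24 h; fluor. Ex 525/Em 598.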
# [2] = qHTS profiling of the MIPE4 collection as inhibitors of Plasmodium falciparum (3D7) proliferation (AID 743344);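 note: scaled between DMSO vehicle wells and 0.29 µM artemisinin as full inhibition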; conditions: P. falciparum 3D7 in erythrocytes, SYBR Green DNA fluorescence, 72 h
# Outline: (§1)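 Parasite DNA was quantified by SYBR Green I fluorescence (ex 485, em 535 nm) after overnight lysis in saponin/Triton buffer at room temperature. Cultures at 0.3% parasitemia and 2.5% hematocrit were first exposed to compound for 72 h at 37 C; signals were normalised to artemisinin (0.29 uM) and vehicle wells.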
# [3] = qHTS profiling for inhibitors of Plasmodium falciparum (3D7) proliferation (AID 743322);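 note: infected erythrocytes exposed to compound for 72 h before lysis; 100% = DMSO vehicle wells and 0% = 0.29 µM artemisinin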; conditions: P. falciparum 3D7 proliferation; at 28.7 µM (top of the series) unless noted
# Outline: as §1
# [4] = qHTS profiling for inhibitors of Plasmodium falciparum (DD2) proliferation (AID 743323); conditions: lower = more inhibition; at 28.7 µM (top of the series) unless noted
# Outline: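 Parasite DNA quantified by SYBR Green fluorescence (ex 485, em 535 nm) after saponin/Triton lysis and overnight dark incubation. Cultures: 0.3% parasitemia, 2.5% hematocrit, 72 h, 37 C; data scaled between DMSO and 0.29 uM artemisinin.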
# [5] = qHTS profiling for inhibitors of Plasmodium falciparum (HB3) proliferation (AID 743324; active = well fitted curve in the direction sought with a large enough effect; an effect the other way counts as inactive or inconclusive;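 note: 100% = DMSO vehicle wells and 0% = artemisinin-treated control wells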); conditions: Plasmodium falciparum HB3 blood-stage proliferation; at 28.7 µM (top of the series) unless noted
# Outline: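 SYBR Green fluorescence (485 ex/535 em) of lysed cultures, incubated overnight at room temperature in the dark, quantifies parasite DNA. Infected erythrocytes at 0.3% parasitemia and 2.5% hematocrit were exposed 72 h; values normalized to DMSO and 0.29 uM artemisinin controls.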
# [6] = qHTS assay for cell viability of HEK293 cells (AID 743288; active = well fitted curve in the direction sought with a large enough effect; an effect the other way counts as inactive or inconclusive; note: % is set by controls: 0 for no effect and ±100 for the full control effect; nearly all actives have a fitted effect of over 50% in size); conditions: ATP luminescence (CellTiter-Glo), 18 h; max response: stronger effect = lower value
# Outline: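 After 18 h compound exposure at 37 C, parental HEK293 cells (2,000/well) are lysed with CellTiter-Glo and luminescence is read following 30 min at room temperature.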
# [7] = qHTS assay for cell viability of the p53RE-bla HCT-116 cell line (AID 743292; active = well fitted curve in the direction sought with a large enough effect; an effect the other way counts as inactive or inconclusive; note: % is set by controls: 0 for no effect and ±100 for the full control effect; nearly all actives have a fitted effect of over 55% in size)
# Outline: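 CellSensor p53RE-bla HCT-116 cells, 4,000/well, preincubated 5 h at 37 C, then exposed to compounds in DMSO for 16 h at 37 C. Viability read as CellTiter-Glo luminescence (intracellular ATP) after 30 min at room temperature.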
# [8] = at 28.5 µM (top of the series) unless noted
structure (smiles),measurement,setting,value
CC1(C)CCC(C)(C)c2cc(NC(=O)c3ccc(C(=O)O)cc3)ccc21,max response,[1],7.33% (inactive)
same,"parasite growth, % of DMSO control",[2]; [8],23.1%
Nc1cc(C(Cl)=C(Cl)Cl)c(S(N)(=O)=O)cc1S(N)(=O)=O,max response,[1],0.487% (inactive) and -9.48% (inactive)
same,"parasite growth, % of DMSO control",[2]; [8],103%
CCC1=C(C)CN(C(=O)NCCc2ccc(S(=O)(=O)NC(=O)NC3CCC(C)CC3)cc2)C1=O (configuration not stated),max response,[1],36.8% (inactive)
same,"parasite growth, % of DMSO control",[2]; [8],98.4%
COC(=O)C1=C(C)NC(C)=C(C(=O)OC(C)C)C1c1cccc2nonc12 (configuration not stated),max response,[1],3.5% (inactive)
same,"parasite growth, % of DMSO control",[2]; [8],51.5%
Cc1cc(=O)oc2cc(O)ccc12,max response,[1],14.2% (inactive)
same,"parasite growth, % of DMSO control",[2]; [8],85.5%
CC(C)(S)[C@@H](N)C(=O)O,max response,[1],21.3% (inactive)
same,"parasite growth, % of DMSO control",[2]; [8],106%
Cn1c(NCCN(CCO)CCCc2ccc([N+](=O)[O-])cc2)cc(=O)n(C)c1=O,max response,[1],4.58% (inactive)
same,"parasite growth, % of DMSO control",[2]; [8],5.83%
Oc1ccc(OCc2ccccc2)cc1,max response,[1],3.93% (inactive)
same,"parasite growth, % of DMSO control",[2]; [8],89.5%
CC(C)c1nc(CN(C)C(=O)N[C@H](C(=O)N[C@@H](Cc2ccccc2)C[C@H](O)[C@H](Cc2ccccc2)NC(=O)OCc2cncs2)C(C)C)cs1,max response,[1],-4.83% (inactive)
same,"parasite growth, % of DMSO control",[2]; [8],20.4%
Cc1cc(Cl)ccc1OCCCC(=O)NO,"parasite growth, % of DMSO control",[2]; [8],34.3%
Clc1ccc2c(N3CCN(CCCN4CCN(c5ccnc6cc(Cl)ccc56)CC4)CC3)ccnc2c1,"parasite growth, % of DMSO control",[2]; [8],18.8% [at 9.64 µM]
CC(C)CC(=O)N[C@H](C(=O)N[C@H](C(=O)N[C@@H](CC(C)C)[C@@H](O)CC(=O)N[C@@H](C)C(=O)N[C@@H](CC(C)C)[C@@H](O)CC(=O)O)C(C)C)C(C)C (Isovaleryl-VV[Sta]A[Sta]-OH),"parasite growth, % of DMSO control",[2]; [8],59.4%
CCC[C@@H]1C[C@@H](C(=O)N[C@@H]([C@H]2O[C@H](SC)[C@H](O)[C@@H](O)[C@H]2O)[C@@H](C)O)N(C)C1,max response,[1],-9.02% (inactive)
same,"parasite growth, % of DMSO control",[2]; [8],28.5%
Clc1ccc(C(Cn2ccnc2)OCc2c(Cl)cccc2Cl)c(Cl)c1 (configuration not stated),"parasite growth, % of DMSO control",[2]; [8],4.82%
Cc1nc(Nc2ncc(C(=O)Nc3c(C)cccc3Cl)s2)cc(N2CCN(CCO)CC2)n1,remaining parasite growth % (stronger effect = lower value),[3],71.9%
same,"activity, percent of control",[4],71.4%
same,"remaining proliferation (% of control), lower = more inhibition",[5],34.2%
same,"parasite growth, % of DMSO control",[2]; [8],13.5%
Cc1nc(-c2ccc(OCC(C)C)c(C#N)c2)sc1C(=O)O,max response,[1],55.3% (inactive)
same,"parasite growth, % of DMSO control",[2]; [8],64.2%
O=C(O)c1cccc(-c2noc(-c3ccccc3F)n2)c1,max response,[1],-7.05% (inactive)
same,"parasite growth, % of DMSO control",[2]; [8],93.9%
CCN(CC)CCOc1ccc(Cc2ccccc2)cc1,"parasite growth, % of DMSO control",[2]; [8],58.8%
Cc1cccc(CN2CCN(C(c3ccccc3)c3ccc(Cl)cc3)CC2)c1 (configuration not stated),max response,[1],0.914% (inactive)
same,"parasite growth, % of DMSO control",[2]; [8],6.23%
CCCCc1ccc2nc(NC(=O)OC)[nH]c2c1,max response,[1],5.64% (inactive)
same,"parasite growth, % of DMSO control",[2]; [8],49.5%
CC(C)[N+]1(C)[C@@H]2CC[C@H]1CC(OC(=O)C(CO)c1ccccc1)C2 (some centres not stated),max response,[1],6.21% (inactive) and -2.53% (inactive)
same,"parasite growth, % of DMSO control",[2]; [8],82.2%
O=C(NOCC1CC1)c1ccc(F)c(F)c1Nc1ccc(I)cc1Cl,"parasite growth, % of DMSO control",[2]; [8],24.6%
COc1cc2c(N3CCN(C(=O)Nc4ccc(OC(C)C)cc4)CC3)ncnc2cc1OCCCN1CCCCC1,remaining parasite growth % (stronger effect = lower value),[3],-0.248%
same,"activity, percent of control",[4],3.98%
same,"parasite growth, % of DMSO control",[2]; [8],4.84%
CC1=C(C)C(=O)C(C(CCCCCC(=O)O)c2ccccc2)=C(C)C1=O (configuration not stated),max response,[1],-7.88% (inactive)
same,"parasite growth, % of DMSO control",[2]; [8],50.6%
Clc1ccc(C(Cn2ccnc2)OCc2ccc(Sc3ccccc3)cc2)c(Cl)c1 (configuration not stated),"parasite growth, % of DMSO control",[2]; [8],5.64%
CC(S)C(=O)NCC(=O)O (configuration not stated),max response,[1],-4.83% (inactive)
same,"parasite growth, % of DMSO control",[2]; [8],95.6%
COCCCN1CCC(NC(=O)c2cc(Cl)c(N)c3c2OCC3)CC1,"parasite growth, % of DMSO control",[2]; [8],28.3%
CC(=O)Nc1ccc(O)cc1,max response,[6],-9.69% (inactive) and -0.289% (inactive)
same,Potency,[7],inactive
Clc1ccc(C(Cn2ccnc2)OCc2ccsc2Cl)c(Cl)c1 (configuration not stated),Potency,[1],6.31 µM (active)
same,"parasite growth, % of DMSO control",[2]; [8],4.99%
CN(c1nccc(=O)[nH]1)C1CCN(c2nc3ccccc3n2Cc2ccc(F)cc2)CC1,max response,[1],6.96% (inactive)
same,"parasite growth, % of DMSO control",[2]; [8],23.2%
CCCCN(CCCC)CCC(O)c1cc2c(Cl)cc(Cl)cc2c2cc(C(F)(F)F)ccc12 (configuration not stated),remaining parasite growth % (stronger effect = lower value),[3],-0.286% [at 9.63 µM]
same,"activity, percent of control",[4],0.468% [at 9.63 µM]
same,"remaining proliferation (% of control), lower = more inhibition",[5],0.576% [at 9.63 µM]
same,"parasite growth, % of DMSO control",[2]; at 9.64 µM (top of the series),7.84%
same,"parasite growth, % of DMSO control",[2]; at 28.5 µM (top of the series),7.96%
CN(C)C(=O)[C@H](O)[C@H](Cc1ccccc1)NC(=O)c1cc2cc(Cl)ccc2[nH]1,"parasite growth, % of DMSO control",[2]; [8],6.18%
Cc1ccc(C(=O)c2cc(O)c(O)c([N+](=O)[O-])c2)cc1,max response,[1],2.67% (inactive)
same,"parasite growth, % of DMSO control",[2]; [8],82.6%
CN(C)[C@@H](CCOc1cccc2ccccc12)c1ccccc1,"parasite growth, % of DMSO control",[2]; [8],18.8%
CN(C)c1ccc(O)c2c1C[C@H]1C[C@H]3[C@H](N(C)C)C(=O)C(C(N)=O)=C(O)[C@@]3(O)C(=O)C1=C2O,max response,[1],-5.16% (inactive) and -5.04% (inactive)
same,"parasite growth, % of DMSO control",[2]; [8],6.29%
CCC(C)(Oc1ccc(C2(c3ccc(OC(C)(CC)C(=O)O)cc3)CCCCC2)cc1)C(=O)O (configuration not stated),max response,[1],16.5% (inactive)
same,"parasite growth, % of DMSO control",[2]; [8],100%
CN1CCC(=C2c3ccccc3CCc3sccc32)CC1,"parasite growth, % of DMSO control",[2]; [8],8.53%
O=c1oc2cc(O)ccc2s1,max response,[1],-6.04% (inactive)
same,"parasite growth, % of DMSO control",[2]; [8],85.1%
CNC[C@@H](O)[C@@H](O)[C@H](O)[C@H](O)CO,"parasite growth, % of DMSO control",[2]; [8],65.8%
C[C@]12CCC(=O)C=C1CC[C@@H]1[C@H]2[C@@H](O)C[C@@]2(C)[C@H]1CC[C@]2(O)C(=O)CO,"parasite growth, % of DMSO control",[2]; [8],76.9%
CCN(CC)CCOc1ccc(Nc2ncc3cc(-c4c(Cl)cccc4Cl)c(=O)n(C)c3n2)cc1,remaining parasite growth % (stronger effect = lower value),[3],0.673%
same,"activity, percent of control",[4],1.4%
same,"remaining proliferation (% of control), lower = more inhibition",[5],-0.176%
same,"parasite growth, % of DMSO control",[2]; [8],6.09%
